According to PubChem BioAssay (NCI):
Compounds without any hit were thinned out: in the full panel of roughly 83,000, 20% have a hit.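 Plates (96-well) were seeded with cells, treated with compound at one concentration, and incubated for 48 hours before percent growth was determined.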 Values without a mark were called inactive. Activity calls are given as the source filed them. How the source made its calls: active means growth percent below 10; inactive means the rest.

System: SK-OV-3 ovarian
Assay: NCI-60 one-dose screen, 48 h (100 = growth as untreated, 0 = no growth, -100 = all killed)
Settings: 10 µM unless noted

Compared with COc1ccc2c(c1)c(CC(=O)[Se]CC#N)c(C)n2C(=O)c1ccc(Cl)cc1, COc1ccc(-c2cc(-c3ccc(Cl)cc3)c(C#N)c(=O)n2Cc2ccc(C(=O)O)cc2)cc1 is higher in growth: 34% for the first, 114% for the second.

Going from C=C(C)[C@@H]1CC[C@]2(COCCCNCCC#N)CC[C@]3(C)[C@H](CC[C@@H]4[C@@]5(C)CC[C@H](OCCCNCCC#N)C(C)(C)[C@@H]5CC[C@]43C)[C@@H]12 to CC1(C)[C@@H](O)CC[C@]2(C)[C@H]3CC[C@@H]4[C@H]5[C@H](C(=O)/C=C\c6ccncc6)CC[C@]5(O)CC[C@@]4(C)[C@]3(C)CC[C@@H]12, the growth rises from 97.8% to 113%.

Going from CCN1CCN(Cc2cn(-c3ccc(S(N)(=O)=O)cc3)nn2)CC1 to COc1ccccc1N1CCN(C2=CC(=O)C(C)=C(C)C2=O)CC1, the growth rises from 105% to 109%.

Going from COc1cc(OC)c(/C=C/S(=O)(=O)Cc2ccc(OC)c(NCC(=O)NO)c2)c(OC)c1 to CCc1cccc(NC(=O)CNc2cc(S(=O)(=O)N(C)C)cc(C)c2C)c1, the growth rises from 37.3% to 107%.

Compared with O=C(CSc1nnc(-c2ccc(Cl)cc2)n1-c1ccccc1)Nc1cccc(Cl)c1, COc1ccc(N2C(=O)c3cc(Cl)ccc3NC2SCc2ccccc2)cc1 (stereo unspecified) is lower in growth: 126% for the first, 101% for the second.

Going from COc1ccccc1C(=O)Nc1cccc2c1C(=O)C(=O)C=C2 to COc1ccc(C(=O)c2c(N)c(C#N)cn2-c2ccccc2OC)cc1, the growth falls from 114% to 45.6%.

First: NC(N)=Nc1ccc(Nc2cccc(Nc3ccc(Cl)c(C(F)(F)F)c3)c2)cn1
Second: NC(N)=Nc1ccc(Oc2cccc(Nc3ccc(Cl)cc3)c2)cn1
The growth of the first is higher: 77.6% for the first, 53.2% for the second.

First: CCN(CC)c1ccc(NC2=C(Cl)C(=O)c3nc(C)ccc3C2=O)cc1
Second: CCc1ccc(SC2c3ccc(N(CC)CC)cc3Oc3nc(N)c(C#N)c(N)c32)cc1 (stereo unspecified)
The growth of the first is higher: 112% for the first, 17.8% for the second.

First: CC1(C)CC[C@]2(CN)CC[C@]3(C)C(=CC[C@@H]4[C@@]5(C)CCCNC(C)(C)[C@@H]5CC[C@]43C)[C@H]2C1
Second: O=C1[C@@H]2Cc3c([nH]c4ccccc34)[C@H](c3c(Cl)cccc3Cl)N2C(=O)CN1C1CCN(CC2CCCCC2)CC1
The growth of the first is lower: 106% for the first, 123% for the second.

Compared with NC(=O)c1cccc(-n2ccc3cc(NC(=O)Nc4ccc(N5CCOCC5)c(C(F)(F)F)c4)ccc32)n1, N#Cc1cccc(CN2CCc3ncn(Cc4ccc(Cl)cc4)c(=O)c3C2)c1 is higher in growth: 19.8% for the first, 22.8% for the second.

Compared with C#CCC#CCN1CCC[C@H]1C(=O)NCC(=O)OC, COc1c(N2CC3CCCNC3C2)c(F)cc2c(=O)c(C(=O)N/N=C/c3c[nH]c4ccccc34)cn(C3CC3)c12 (stereo unspecified) is higher in growth: 101% for the first, 130% for the second.

Going from COc1ccc2c(c1)Oc1nc(N)c(C#N)c(N)c1C2Sc1ccc(C)cc1 (stereo unspecified) to CC/C(=C/c1cc(OC)ccc1O)c1ccc2cc(OC)ccc2[o+]1, the growth falls from 86.4% to 60.2%.

Going from Cc1nc2ncc(-c3ccc4ncnc(NCc5ccccc5)c4c3)cc2[nH]1 to O=S(=O)(NCCCNc1nccc(-c2[nH]c(-c3ccccc3)nc2-c2ccc(Cl)c(O)c2)n1)c1cccc2ccccc12, the growth rises from 52.5% to 68.5%.

Going from N=c1c2cc(-c3ccccc3)oc2ncn1/N=C/c1ccc(Cl)cc1 to ClC(Cl)c1nc(-c2ccco2)n2nc(-c3ccccc3)cc2n1, the growth falls from 99.7% to 51%.

Compared with NC/C(=C/F)COc1ccc2nc(NCc3cccnc3)oc2c1, CCCn1cnc2c(c1=N)C(c1ccc(F)cc1)c1sc3c(CC)cccc3c1O2 (stereo unspecified) is lower in growth: 110% for the first, 40.3% for the second.

Compared with CNc1ncc2cc(-c3ccc(-c4ncccc4F)cc3Cl)c(=O)n(CC3OCC(N)CO3)c2n1 (stereo unspecified), CC1=CC(=O)C2=C(C)CC(OC(=O)CCc3ccccc3)[C@@H]3[C@H](OC(=O)[C@@H]3C)[C@@H]12 (stereo partly specified) is higher in growth: 75.8% for the first, 91.6% for the second.

In the case of CS(=O)(=O)Nc1cc(-c2ccc3ncc(C#N)c(NCc4ccccc4O)c3c2)cnc1Cl, the growth is reported as -5.88% (active).
With O=C(NNc1nc2cc(F)c(F)cc2n2c(CN3CC4CNCC4C3)ccc12)c1ncccn1 (stereo unspecified) the growth was 7.21% (active).
For C#CCn1cccc1CNc1ccc(OC)cc1, the growth was -63.5% (active).
In the case of C=CC(=O)N1CCC=C(c2cc3c(N[C@H](C)c4ccccc4)ncnc3[nH]2)C1, the growth is reported as -6.72% (active).
In the case of CS(=O)(=O)Nc1cc(-c2ccc3ncc(C#N)c(Nc4cccc(Cl)c4F)c3c2)cnc1Cl, the growth is reported as -18.2% (active).
For N#Cc1cnc2ccc(-c3cnc(N)nc3)cc2c1N1CCc2cc(F)c(Cl)cc21, the growth was 0.148% (active).

System: IGROV1 ovarian
Assay: as above
Settings: 10 µM unless noted

COc1ccc2c(c1)c(CC(=O)[Se]CC#N)c(C)n2C(=O)c1ccc(Cl)cc1 was tested, and the growth was -14.3% (active).
With COc1cc(OC)c(/C=C/S(=O)(=O)Cc2ccc(OC)c(NCC(=O)NO)c2)c(OC)c1 the growth was 9.44% (active).
CS(=O)(=O)Nc1cc(-c2ccc3ncc(C#N)c(NCc4ccccc4O)c3c2)cnc1Cl was tested, and the growth was -41.8% (active).
CCN(CC)c1ccc(NC2=C(Cl)C(=O)c3nc(C)ccc3C2=O)cc1 was tested, and the growth was -52.2% (active).
For C#CCn1cccc1CNc1ccc(OC)cc1, the growth was -68.5% (active).
For COc1ccc2c(c1)Oc1nc(N)c(C#N)c(N)c1C2Sc1ccc(C)cc1 (stereo unspecified), the growth was -76.5% (active).
For CS(=O)(=O)Nc1cc(-c2ccc3ncc(C#N)c(Nc4cccc(Cl)c4F)c3c2)cnc1Cl, the growth was -43.8% (active).
N#Cc1cnc2ccc(-c3cnc(N)nc3)cc2c1N1CCc2cc(F)c(Cl)cc21 was tested, and the growth was -44.6% (active).
For CNc1ncc2cc(-c3ccc(-c4ncccc4F)cc3Cl)c(=O)n(CC3OCC(N)CO3)c2n1 (stereo unspecified), the growth was -2.32% (active).
For CCc1ccc(SC2c3ccc(N(CC)CC)cc3Oc3nc(N)c(C#N)c(N)c32)cc1 (stereo unspecified), the growth was -78% (active).

Compared with C=C(C)[C@@H]1CC[C@]2(COCCCNCCC#N)CC[C@]3(C)[C@H](CC[C@@H]4[C@@]5(C)CC[C@H](OCCCNCCC#N)C(C)(C)[C@@H]5CC[C@]43C)[C@@H]12, CC1(C)[C@@H](O)CC[C@]2(C)[C@H]3CC[C@@H]4[C@H]5[C@H](C(=O)/C=C\c6ccncc6)CC[C@]5(O)CC[C@@]4(C)[C@]3(C)CC[C@@H]12 is lower in growth: 72.1% for the first, 37.3% for the second.

Compared with CCN1CCN(Cc2cn(-c3ccc(S(N)(=O)=O)cc3)nn2)CC1, COc1ccccc1N1CCN(C2=CC(=O)C(C)=C(C)C2=O)CC1 is higher in growth: 107% for the first, 112% for the second.

First: O=C(CSc1nnc(-c2ccc(Cl)cc2)n1-c1ccccc1)Nc1cccc(Cl)c1
Second: COc1ccc(N2C(=O)c3cc(Cl)ccc3NC2SCc2ccccc2)cc1 (stereo unspecified)
The growth of the first is lower: 46.7% for the first, 99.5% for the second.

First: COc1ccccc1C(=O)Nc1cccc2c1C(=O)C(=O)C=C2
Second: COc1ccc(C(=O)c2c(N)c(C#N)cn2-c2ccccc2OC)cc1
The growth of the first is higher: 79.2% for the first, 33.1% for the second.

Going from CCc1cccc(NC(=O)CNc2cc(S(=O)(=O)N(C)C)cc(C)c2C)c1 to CC1=CC(=O)C2=C(C)CC(OC(=O)CCc3ccccc3)[C@@H]3[C@H](OC(=O)[C@@H]3C)[C@@H]12 (stereo partly specified), the growth rises from 74% to 82.7%.

Compared with O=C(NNc1nc2cc(F)c(F)cc2n2c(CN3CC4CNCC4C3)ccc12)c1ncccn1 (stereo unspecified), NC(=O)c1cccc(-n2ccc3cc(NC(=O)Nc4ccc(N5CCOCC5)c(C(F)(F)F)c4)ccc32)n1 is lower in growth: 14.9% for the first, 13.8% for the second.

Going from NC(N)=Nc1ccc(Nc2cccc(Nc3ccc(Cl)c(C(F)(F)F)c3)c2)cn1 to NC(N)=Nc1ccc(Oc2cccc(Nc3ccc(Cl)cc3)c2)cn1, the growth falls from 33.4% to 14.4%.

First: CC1(C)CC[C@]2(CN)CC[C@]3(C)C(=CC[C@@H]4[C@@]5(C)CCCNC(C)(C)[C@@H]5CC[C@]43C)[C@H]2C1
Second: O=C1[C@@H]2Cc3c([nH]c4ccccc34)[C@H](c3c(Cl)cccc3Cl)N2C(=O)CN1C1CCN(CC2CCCCC2)CC1
The growth of the first is higher: 98.1% for the first, 58.4% for the second.

Going from C#CCC#CCN1CCC[C@H]1C(=O)NCC(=O)OC to COc1c(N2CC3CCCNC3C2)c(F)cc2c(=O)c(C(=O)N/N=C/c3c[nH]c4ccccc34)cn(C3CC3)c12 (stereo unspecified), the growth falls from 104% to 97.9%.

Compared with COc1ccc(-c2cc(-c3ccc(Cl)cc3)c(C#N)c(=O)n2Cc2ccc(C(=O)O)cc2)cc1, N#Cc1cccc(CN2CCc3ncn(Cc4ccc(Cl)cc4)c(=O)c3C2)c1 is lower in growth: 96.9% for the first, 44.1% for the second.

Compared with Cc1nc2ncc(-c3ccc4ncnc(NCc5ccccc5)c4c3)cc2[nH]1, O=S(=O)(NCCCNc1nccc(-c2[nH]c(-c3ccccc3)nc2-c2ccc(Cl)c(O)c2)n1)c1cccc2ccccc12 is higher in growth: 16.8% for the first, 28.7% for the second.

First: N=c1c2cc(-c3ccccc3)oc2ncn1/N=C/c1ccc(Cl)cc1
Second: ClC(Cl)c1nc(-c2ccco2)n2nc(-c3ccccc3)cc2n1
The growth of the first is lower: 53.5% for the first, 76.9% for the second.

Compared with NC/C(=C/F)COc1ccc2nc(NCc3cccnc3)oc2c1, CCCn1cnc2c(c1=N)C(c1ccc(F)cc1)c1sc3c(CC)cccc3c1O2 (stereo unspecified) is lower in growth: 86.4% for the first, 10.2% for the second.

Compared with C=CC(=O)N1CCC=C(c2cc3c(N[C@H](C)c4ccccc4)ncnc3[nH]2)C1, CC/C(=C/c1cc(OC)ccc1O)c1ccc2cc(OC)ccc2[o+]1 is higher in growth: 14.5% for the first, 55.1% for the second.
